Bioassay records deposited in PubChem by National Center for Advancing Translational Sciences (NCATS).
Sampled rows, rich in hits. Any-hit rate of the full collection: about 19%.
SW480 rerep = A quantitative high throughput screen for small molecules that induce DNA re-replication in SW480 colon adenocarcinoma cells; SW480 DNA re-replication, Hoechst DNA content imaging, 48 h; Potency, µM (top dose mostly 46.1 µM), without a hit: top-dose re-replication activation, hits mostly activators; 1.8% of 340,000 active; AID 624297, 2012; note: potency is the fitted concentration of half-maximal effect; % of control where 0% means no effect; nearly all actives have a fitted effect of over 55% in size
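Readout is total intensity of Hoechst-stained nuclei, excited at 405 nm and collected at 500-530 nm. Compound treatment lasted 48 hr at 37 C in 5% CO2 before staining.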
DT40 TDP1 no CPT = qHTS for Inhibitors of human tyrosyl-DNA phosphodiesterase 1 (TDP1): qHTS in cells in absence of CPT | DT40 Tdp1-/- hTDP1 cells, no CPT, ATP luminescence, 48 h | AID 686978, 2013 | Potency, µM (series often up to 46.2 µM), for the others: at the top dose activity change, negative = growth inhibition, hits mostly inhibitors | 15% of 420,000 active; note: potency is the fitted concentration of half-maximal effect; % is set by controls: 0 for no effect and ±100 for the full control effect; nearly all actives have a fitted effect of over 55% in size
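Chicken DT40 Tdp1-/- cells complemented with human TDP1, screened without camptothecin (DMSO vehicle only), 400 cells/well. Compounds pin-transferred, cells incubated at 37 °C for at least 48 hr. Growth read as ATP-dependent luminescence (CellTiter-Glo, 30 min at RT).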
IL-1B inflam inh = qHTS for Inhibitors of Inflammasome Signaling: IL-1-beta AlphaLISA Primary Screen; THP-1 LPS/ATP IL-1B secretion, AlphaLISA, 16 h; hits give low values; activity change, % at 57.5 µM; 4.7% of 360,000 active; in the data active = activity change below about -50%; inconclusive = mostly about -30% to -49%; note: % is set by controls: 0 for no effect and ±100 for the full control effect
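THP-1 cells pretreated 1 hr with compounds (up to 57.5 uM final), then stimulated with LPS (250 ng/mL final) plus ATP (1.25 mM final); secreted IL-1B measured by AlphaLISA after 16 hr, decreased signal indicating inhibition.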
MCF10A rereplic = A quantitative high throughput screen for small molecules that induce DNA re-replication in MCF 10a normal breast cells; Potency, µM (series often up to 46.1 µM), without a hit: at the top dose activity, positive = re-replication, actives largely listed as activators; MCF 10A DNA re-replication, Hoechst nuclear intensity, 48 h; 2.9% of 350,000 active; note: potency is the fitted concentration of half-maximal effect; % of control where 0% means no effect; nearly all actives have a fitted effect of over 50% in size
BCR signal inh = qHTS Assay to Find Inhibitors of Chronic Active B-Cell Receptor Signaling | Potency, µM (titrated, usually from 46.1 µM), inactives show top-dose activity change, negative = inhibition, hits mostly inhibitors | AID 493014, 2011 | 0.05% of 340,000 active | ABC-DLBCL IkBa-CBG/CBR reporter, luminescence ratio, 4 h; active = well fitted inhibition curve with a large enough effect in the signal ratio, with a control signal flat, not every such curve was filed as active; inconclusive = small, poorly fitted or top-dose-only effect, or effect the other way, or a change in a side signal; the % refers to the signal ratio;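 note: potency is the fitted concentration of half-maximal effect; plate controls were basal doxycycline-induced cells for no effect and cells given 10 µM MG132 for full effect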
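Doxycycline induced both beetle luciferases in TMD8 lymphoma cells; IKK-driven degradation limits the IkappaBalpha-fused green signal, while red luminescence normalises for cell number and nonspecific effects. Compounds tested up to 46 uM, 4 hrs.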
DT40 TDP1 CPT = qHTS for Inhibitors of human tyrosyl-DNA phosphodiesterase 1 (TDP1): qHTS in cells in presence of CPT; chicken DT40 Tdp1-/-;hTDP1 cells + 20 nM CPT, ATP luminescence, 48 h; Potency, µM (series often up to 46.2 µM), inactives show top-dose activity change, negative = growth inhibition, usual class: inhibitors; AID 686979, 2013; 12% of 420,000 active; note: potency is the fitted concentration of half-maximal effect; % is set by controls: 0 for no effect and ±100 for the full control effect; nearly all actives have a fitted effect of over 55% in size
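Chicken DT40 Tdp1-/- cells complemented with human TDP1, 400 cells/well, exposed to compounds plus 20 nM camptothecin for at least 48 h at 37 C; viability read as ATP content by CellTiter-Glo luminescence.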
Active calls of the source: *; u = inconclusive; x = not tested or not shown; [ ] = dose if it differs, or a comment. Unless noted, calls come from the whole dose curve; as a rule, active = well fitted curve in the direction sought with a large enough effect; inconclusive = small, poorly fitted or top-dose-only effect, or another doubt; inactive = no such curve, though single readings can be large; an effect the other way counts as inactive or inconclusive.

SMILES	SW480 rerep	DT40 TDP1 no CPT	IL-1B inflam inh	MCF10A rereplic	BCR signal inh	DT40 TDP1 CPT
Cc1cc(C)c2c(CC(=O)Nc3ccc(S(=O)(=O)N4CCCCC4)cc3)coc2c1	x	10µM*	x	x	x	21µM*
Cc1cc(N/N=C/c2ccc(Cl)cc2)nc(NCc2ccccc2)n1	u	8.2µM*	-84*	u	9%	21µM*
CC(C)N1CCSC1=S	-11%	6%	17	3%	x	8%
CC(=O)/C(N=Nc1cc(C)ccc1O)=C(\C)O	-59%	-23%	-14	u	7%	2%
CCN1CCN(S(=O)(=O)c2ccc(Cl)c(C(=O)Nc3ccccc3N3CCCCC3)c2)CC1	u	26µM*	-73*	u	5%	16µM*
CC(C)C[C@H](NC(=O)C1CC(=O)N(c2ccc3c(c2)OCO3)C1)C(=O)NC1CCCCC1 (some centres not stated)	-26%	14%	-7	-1%	0%	-2%
O=C(NCCSCc1ccccc1)c1cc(S(=O)(=O)N2CCOCC2)ccc1F	-8%	u	24	4%	-1%	12µM*
COc1ccccc1Oc1nc2c(C)cccn2c(=O)c1/C=C(\C#N)c1nc2ccccc2[nH]1	x	-10%	x	x	x	-1%
CC(/C=C/c1ccco1)=N/NC(=O)OC(C)(C)C	26%	15µM*	-1	u	-10%	u
O=C(NCC(c1ccco1)N1CCN(c2ccc(F)cc2)CC1)c1ccc2c(c1)OCO2 (configuration not stated)	u	u	-6	u	11%	u
O=C(NCC1Cc2cc(-c3cnc4ccccc4c3)cc(F)c2O1)c1cnsn1 (configuration not stated)	x	-19%	x	x	x	u
NCc1ccccc1CC(=O)N[C@@H]1C(=O)N2C(C(=O)O)=C(CSc3nnnn3CC(=O)O)CS[C@H]12	x	0%[21.1 µM]	x	x	x	13%[21.1 µM]
O=C(Nc1ccc(F)cc1)c1cccnn1	-22%	-14%	22	-3%	1%	2%
Cc1ccc(S(=O)(=O)Nc2cccc(C(=O)NCC(c3ccco3)N3CCCCC3)c2)cc1F (configuration not stated)	0%	21µM*	-66*	u	2%	u
COc1ccc(N(CC(=O)Nc2cccc(C(C)=O)c2)S(=O)(=O)c2ccccc2)c(OC)c1	x	6.5µM*	x	x	x	7.3µM*
Cc1cc(C)nc(N/N=C/c2ccc(Cl)cc2)n1	3%	-1%	-24	u	6%	-15%
Oc1c(C(c2ccccc2)N2CCOCC2)sc2nc(-c3ccco3)nn12 (configuration not stated)	x	-10%	x	x	-4%	-1%
O=C(CNC(=O)c1ccc(Cl)cc1Cl)OCc1cn2cc(Br)ccc2n1	-3%	-4%	29	1%	-1%	1%
CCn1c(=O)c(=O)[nH]c2cc(C(=O)N3CCN(Cc4ccc5c(c4)OCO5)CC3)ccc21	-33%	2%	-5	5.2µM*	-3%	-2%
Cc1cccc(C)c1OCc1cc(C(=O)N2CCC(c3ccncc3)CC2)no1	u	5.2µM*	-68*	11%	9%	9.2µM*
[O-]/C(=C(\C(=S)Nc1cccc2ccccc12)[n+]1ccccc1)c1ccc(Cl)s1	-1%	18µM*	-21	u	-12%	u
Cc1cc2ccccc2c[n+]1CC(=O)c1ccc(F)cc1	x	13µM*	x	x	x	u
Cc1ccc(NC(=O)/C=C/c2ccccc2Cl)cc1Cl	x	-22%	x	x	x	-19%
COc1ncc2nc(-c3cn(C)c4ccccc34)c(=O)n(CCc3ccccc3)c2n1	x	7%	x	x	x	10%
O=C(Nc1cccnc1)C12CC3CC(CC(C3)C1)C2	-8%	-6%	-3	7%	-3%	1%
SMILES	SW480 rerep	DT40 TDP1 no CPT	IL-1B inflam inh	MCF10A rereplic	BCR signal inh	DT40 TDP1 CPT
Oc1ccc(Nc2ncnc3c2oc2ccccc23)cc1	6%	15µM*	-17	21%	u	u
CCCCN(CCCC)CCCNC(=O)Cn1cc2c(n1)-c1c(oc(C(=O)N3CCCC3)c1C)CC2	-4%	u	u	-1%	-8%	u
O=C(c1ccc(S(=O)(=O)NCC2CCCO2)cc1)N1CCN(c2ccccc2F)CC1 (configuration not stated)	-38%	-11%	6	-13%	3%	-10%
COc1cccc2[nH]c3c(N4CCC(C)CC4)ncnc3c12	-1%	18µM*	-52*	17%	u	26µM*
COc1ccc(C)cc1NC(=O)CN1C(=O)COc2ccc(S(=O)(=O)N3CCCCCC3)cc21	-11%	u	-54*	0%	2%	u
Cc1cc(C)nc(/N=C(\NC(=O)C(C)(C)C)Nc2ccccc2)n1	-45%	0%	42	5%	u	18%
CCCCn1c(N)c(N(CCC(C)C)C(=O)C2CCCN(C(=O)c3ccc(Cl)cc3)C2)c(=O)[nH]c1=O (configuration not stated)	-33%	0%	1	5%	0%	6%
O=C(CSc1nnc(SCC(=O)c2ccco2)s1)c1ccco1	0%	10µM*	15	25%	7%	23µM*
CCOC(=S)SCC(=O)Nc1nc(-c2ccc(Br)cc2)cs1	u	4.6µM*	-100*	8.2µM*	u	4.6µM*
O=C(O)Cc1ccc(-c2ccccc2-c2ccccc2)cc1	-4%	21µM*	17	14%	25%	15µM*
CC(C)CNC(=O)c1oc2ccccc2c1COc1ccccc1	23%	u	-21	u	6%	-25%
Cc1ccc(NC(=O)Cc2nnc(SCC(=O)NC3CCCC3)n2C)c(C)c1	-2%	-42%	-10	11%	-1%	-7%
